{
  "source": "PubChem BioAssay AID602290",
  "about": "(National Center for Advancing Translational Sciences (NCATS), 2012)",
  "note": "Calls of active or inactive are those of the source.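 How the source made its calls: active means fold change shows a rise in VEGF expression relative to GAPDH, above the control level; inconclusive means expression about equal to the control; inactive means no rise in relative expression.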",
  "data": [
    {"experiment": "qHTS Assay for Agonists of the Relaxin Receptor RXFP1: VEGF expression", "details": "THP1 cells, VEGF mRNA qRT-PCR, 2 h; hits give high values", "from_the_text": "The relaxin hormone is involved in the variety of biological functions in normal tissues and diseases. The role of relaxin is well-established in female reproduction and parturition, mammary gland and endometrial development, maintenance of myometrial quiescence during pregnancy. Relaxin signaling through its G protein-coupled receptor (GPCR) RXFP1 results in ECM remodeling through regulation of collagen deposition, cell invasiveness, proliferation and overall tissue homeostasis. […] Recombinant human relaxin (rhRlx) is currently being tested in clinical trials as a protective agent in congestive heart failure, in treating severe preeclampsia, and as an anti-fibrotic agent in systemic sclerosis.\nUpon relaxin binding RXFP1 activation leads to the activation of adenylate cyclase (AC) via Gs. cAMP will activate PKA, which phosphorylates many signaling proteins. Thus, detection of cAMP increase is an easy and reliable indication of relaxin receptor activation. To screen for agonists of the relaxin receptor, a HEK293T cell line stably transfected with RXFP1 was used. RXFP1 activation was assayed by changes in cAMP levels as detected with a time-resolved fluorescence energy transfer (TR-FRET) cAMP detection kit.\nAfter the primary screen and SAR work, a probe and its analogs were tested in this selectivity assay. THP1 cells (human acute monocytic leukemia cell line) were used to analyze the stimulation of VEGF gene expression after treatment with relaxin or compounds. The VEGF stimulation in these cultured […] cells is a well-established property of relaxin.\nNIH Chemical Genomics Center [NCGC]\nNIH Molecular Libraries Probe Production Centers Network [MLPCN]\nAssay Submitter (PI): Alexander Agoulnik\n400,000 THP1 cells (0.4 mL at 1x10^6 cells/mL) in test media (RPMI-1640 without phenol red, 0.5% FBS, 1x Pen/Strep, 0.05 mM of 2-mercaptoethanol) were seeded in each well on a 24-well plate. After 24 hours incubation at 37 degrees C, 5% CO2, relaxin or compounds were added for 2 hours. The cells were harvested and RNA was extracted by the Trizol (Invitrogen, Carlsbad, CA) method according to manufacturers' instructions. cDNA was synthesized by using Verso cDNA kit (Thermo Scientific, Waltham, MA) according to manufacturer's protocol. Quantitative real time RT-PCR for VEGF and GAPDH gene expression was done using a Roche LightCycler 480 (Roche Diagnostics, Indianapolis, IN) with the appropriate set of primers and probes spanning different exons. The relative fold change in VEGF mRNA level was calculated by the comparative Ct (2- Ct) method using GAPDH expression for normalization of RNA.", "values": [
      {"compound": "CCOc1ccccc1C(=O)Nc1ccccc1C(=O)Nc1cccc(C(F)(F)F)c1", "fold change": "1.93 (active)"},
      {"compound": "CCCCOc1ccccc1C(=O)Nc1ccccc1C(=O)Nc1cccc(S(=O)(=O)C(F)(F)F)c1", "fold change": "1.57 (active)"},
      {"compound": "CCCOc1ccccc1C(=O)Nc1ccccc1C(=O)Nc1cccc(S(=O)(=O)C(F)(F)F)c1", "fold change": "1.53 (active)"},
      {"compound": "CCOc1ccccc1C(=O)Nc1ccccc1C(=O)Nc1cccc(S(=O)(=O)C(F)(F)F)c1", "fold change": "2.33 (active)"},
      {"compound": "COc1ccccc1C(=O)Nc1ccccc1C(=O)Nc1cccc(SC(F)(F)F)c1", "fold change": "1.15 (active)"},
      {"compound": "CC(C)Oc1ccccc1C(=O)Nc1ccccc1C(=O)Nc1cccc(S(=O)(=O)C(F)(F)F)c1", "fold change": "2.79 (active)"},
      {"compound": "O=C(Nc1cccc(S(=O)(=O)C(F)(F)F)c1)c1ccccc1NC(=O)c1ccccc1OCC(F)(F)F", "fold change": "1.24 (active)"},
      {"compound": "O=C(O)c1cc(-c2ccccc2)nn1CC1CC(c2cccnc2)=NO1", "note": "(centres undefined)", "fold change": "1.01 (inactive)"},
      {"compound": "COc1ccccc1C(=O)Nc1ccccc1C(=O)Nc1cccc(S(=O)(=O)C(F)(F)F)c1", "fold change": "1.41 (active)"}
    ]}
  ]
}
